In PubChem BioAssay (NCATS):
Results filed as inconclusive are left out. Activity calls are given as the source filed them. Unless noted, calls come from the whole dose curve; as a rule, active = well fitted curve in the direction sought with a large enough effect; inconclusive = small, poorly fitted or top-dose-only effect, or another doubt; inactive = no such curve, though single readings can be large; an effect the other way counts as inactive or inconclusive.

Assays:
[1] = Inducers of the Endoplasmic Reticulum Stress Response (ERSR) in human glioma: Validation (AID 504836); note: 0% is about no effect
In short: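 Stably transfected U87-MG human glioma cells carrying a GRP78-based luminescent sensor were seeded at 1000 cells/well, pin-dosed with compounds and incubated 16 h. Luciferase reagent was then added, and end-point luminescence was read after 10 min at room temperature.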

[2] = target: ATP-dependent 6-phosphofructokinase (Trypanosoma brucei brucei) (UniProt O15648); test: qHTS Assay to Find Inhibitors of T. brucei phosphofructokinase: hit validation (AID 492961);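 note: luminescence reports ADP formed as PFK phosphorylates fructose-6-phosphate with ATP; % is set by controls: 0 for no effect and ±100 for the full control effect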
In short: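 Reaction: 0.1 M triethanolamine pH 8.0, 5 mM MgCl2, F6P 0.5 mM, ATP 0.1 mM, PFK 1.25 nM, 45 min RT. Read-out: ADP-Glo luminescence. Analysis: concentration-response fits, classed by r2 and efficacy.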

[3] = target: Ubiquitin carboxyl-terminal hydrolase 1 (Homo sapiens) (UniProt O94782); test: Inhibitors of USP1/UAF1: Pilot qHTS (AID 504865);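 note: rhodamine fluorescence freed from ubiquitin-rhodamine substrate followed over time; top concentration of the series differs between compounds; % is set by controls: 0 for no effect and ±100 for the full control effect; nearly all actives have a fitted effect of over 35% in size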
In short: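 Kinetic fluorescence assay: 1nM USP1/UAF1, 15 min compound preincubation, then 150nM Ub-Rho; 480/540 nm.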

[4] = target: Luciferin 4-monooxygenase (Photinus pyralis) (UniProt P08659); test: Biochemical firefly luciferase enzyme assay for NPC (AID 624030);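 note: purified P. pyralis luciferase at 10 nM with luciferin and ATP substrate; 0% = DMSO and -100% = full luciferase inhibition by PTC124 control; nearly all actives have a fitted effect of over 70% in size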
In short: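 Counter-screen for direct inhibition of the luciferase enzyme by approved-drug library compounds, run at 10 nM enzyme in 50 mM Tris acetate (final). Luminescence was read within 5 min of enzyme-buffer addition and normalized to PTC124 versus DMSO (0%).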

[5] = S16 Schwann cell PMP22 intronic element firefly luciferase assay (AID 624032);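 note: plate controls were DMSO for no effect and PTC124 positive control mean for full effect; nearly all actives have a fitted effect of over 30% in size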
In short: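 Rat S16 Schwann cells stably carrying a PMP22 intronic element-driven Fluc reporter were seeded overnight, then exposed to compounds for 24 h at 37 °C. Luminescence was normalized to PTC124 (positive control) and DMSO (0% activity).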

[6] = S16 Schwann cell PMP22 intronic element beta-lactamase assay (AID 624044; calls by dose curve;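 note: 0% = DMSO and -100% = potassium clavulanate positive control; nearly all actives have a fitted effect of over 15% in size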); settings: S16 rat Schwann cells, PMP22 element beta-lactamase FRET, 24 h; ratio activity, negative = inhibition: at 38.3 µM (top of the series)
In short: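 Rat S16 Schwann cells with beta-Lac driven by a PMP22 intronic element, compound-treated 24 h at 37 °C. LiveBLAzer FRET B/G read: 460 nm normalized to potassium clavulanate vs DMSO; 535 nm FRET as viability; concentration-effect curves classified.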

[7] = qHTS profiling for inhibitors of Plasmodium falciparum proliferation (AID 504749);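 note: 0% = DMSO vehicle and full inhibition = artemisinin control; nearly all actives have a fitted effect of over 60% in size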; settings: P. falciparum in erythrocytes, SYBR Green DNA, 72 h, at 28.7 µM (top of the series)
In short: (§1)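 P. falciparum-infected erythrocytes (0.3% parasitemia, 2.5% hematocrit final) were exposed to compounds for 72 h at 37 C in 5% CO2, then lysed with SYBR Green buffer overnight at room temperature; parasite DNA fluorescence was normalized to artemisinin and DMSO controls.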

3D7 = test: as above; settings: P. falciparum in erythrocytes, SYBR Green DNA, 72 h; series mostly up to 28.7 µM
In short: as §1

AA1029 = test: as above; settings: P. falciparum in erythrocytes, SYBR Green DNA, 72 h; series mostly up to 28.7 µM
In short: as §1

AS120 = test: as above; settings: P. falciparum in erythrocytes, SYBR Green DNA, 72 h; series mostly up to 28.7 µM
In short: as §1

ATS189 = test: as above; settings: P. falciparum in erythrocytes, SYBR Green DNA, 72 h; series mostly up to 28.7 µM
In short: as §1

ATS95 = test: as above; settings: P. falciparum in erythrocytes, SYBR Green DNA, 72 h; series mostly up to 28.7 µM
In short: as §1

C2A = test: as above; settings: P. falciparum in erythrocytes, SYBR Green DNA, 72 h; series mostly up to 28.7 µM
In short: as §1

CP185 = test: as above; settings: P. falciparum in erythrocytes, SYBR Green DNA, 72 h; series mostly up to 28.7 µM
In short: as §1

CP191 = test: as above; settings: P. falciparum in erythrocytes, SYBR Green DNA, 72 h; series mostly up to 28.7 µM
In short: as §1

CP192 = test: as above; settings: P. falciparum in erythrocytes, SYBR Green DNA, 72 h; series mostly up to 28.7 µM
In short: as §1

CP194 = test: as above; settings: P. falciparum in erythrocytes, SYBR Green DNA, 72 h; series mostly up to 28.7 µM
In short: as §1

CP201 = test: as above; settings: P. falciparum in erythrocytes, SYBR Green DNA, 72 h; series mostly up to 28.7 µM
In short: as §1

CP203 = test: as above; settings: P. falciparum in erythrocytes, SYBR Green DNA, 72 h; series mostly up to 28.7 µM
In short: as §1

CP211 = test: as above; settings: P. falciparum in erythrocytes, SYBR Green DNA, 72 h; series mostly up to 28.7 µM
In short: as §1

CP215 = test: as above; settings: P. falciparum in erythrocytes, SYBR Green DNA, 72 h; series mostly up to 28.7 µM
In short: as §1

CP217 = test: as above; settings: P. falciparum in erythrocytes, SYBR Green DNA, 72 h; series mostly up to 28.7 µM
In short: as §1

CP237 = test: as above; settings: P. falciparum in erythrocytes, SYBR Green DNA, 72 h; series mostly up to 28.7 µM
In short: as §1

CP238 = test: as above; settings: P. falciparum in erythrocytes, SYBR Green DNA, 72 h; series mostly up to 28.7 µM
In short: as §1

CP247 = test: as above; settings: P. falciparum in erythrocytes, SYBR Green DNA, 72 h; series mostly up to 28.7 µM
In short: as §1

CP250 = test: as above; settings: P. falciparum in erythrocytes, SYBR Green DNA, 72 h; series mostly up to 28.7 µM
In short: as §1

CP252 = test: as above; settings: P. falciparum in erythrocytes, SYBR Green DNA, 72 h; series mostly up to 28.7 µM
In short: as §1

CP256 = test: as above; settings: P. falciparum in erythrocytes, SYBR Green DNA, 72 h; series mostly up to 28.7 µM
In short: as §1

CP260 = test: as above; settings: P. falciparum in erythrocytes, SYBR Green DNA, 72 h; series mostly up to 28.7 µM
In short: as §1

CP262 = test: as above; settings: P. falciparum in erythrocytes, SYBR Green DNA, 72 h; series mostly up to 28.7 µM
In short: as §1

CP265 = test: as above; settings: P. falciparum in erythrocytes, SYBR Green DNA, 72 h; series mostly up to 28.7 µM
In short: as §1

CP266 = test: as above; settings: P. falciparum in erythrocytes, SYBR Green DNA, 72 h; series mostly up to 28.7 µM
In short: as §1

CP268 = test: as above; settings: P. falciparum in erythrocytes, SYBR Green DNA, 72 h; series mostly up to 28.7 µM
In short: as §1

CP269 = test: as above; settings: P. falciparum in erythrocytes, SYBR Green DNA, 72 h; series mostly up to 28.7 µM
In short: as §1

CP286 = test: as above; settings: P. falciparum in erythrocytes, SYBR Green DNA, 72 h; series mostly up to 28.7 µM
In short: as §1

CP291 = test: as above; settings: P. falciparum in erythrocytes, SYBR Green DNA, 72 h; series mostly up to 28.7 µM
In short: as §1

CP297 = test: as above; settings: P. falciparum in erythrocytes, SYBR Green DNA, 72 h; series mostly up to 28.7 µM
In short: as §1

CP305 = test: as above; settings: P. falciparum in erythrocytes, SYBR Green DNA, 72 h; series mostly up to 28.7 µM
In short: as §1

CP315 = test: as above; settings: P. falciparum in erythrocytes, SYBR Green DNA, 72 h; series mostly up to 28.7 µM
In short: as §1

CP325 = test: as above; settings: P. falciparum in erythrocytes, SYBR Green DNA, 72 h; series mostly up to 28.7 µM
In short: as §1

CP329 = test: as above; settings: P. falciparum in erythrocytes, SYBR Green DNA, 72 h; series mostly up to 28.7 µM
In short: as §1

CP335 = test: as above; settings: P. falciparum in erythrocytes, SYBR Green DNA, 72 h; series mostly up to 28.7 µM
In short: as §1

DFO2036 = test: as above; settings: P. falciparum in erythrocytes, SYBR Green DNA, 72 h; series mostly up to 28.7 µM
In short: as §1

DIV14 = test: as above; settings: P. falciparum in erythrocytes, SYBR Green DNA, 72 h; series mostly up to 28.7 µM
In short: as §1

DIV17 = test: as above; settings: P. falciparum in erythrocytes, SYBR Green DNA, 72 h; series mostly up to 28.7 µM
In short: as §1

DIV30 = test: as above; settings: P. falciparum in erythrocytes, SYBR Green DNA, 72 h; series mostly up to 28.7 µM
In short: as §1

ECU = test: as above; settings: P. falciparum in erythrocytes, SYBR Green DNA, 72 h; series mostly up to 28.7 µM
In short: as §1

FAB9 = test: as above; settings: P. falciparum in erythrocytes, SYBR Green DNA, 72 h; series mostly up to 28.7 µM
In short: as §1

GB4 = test: as above; settings: P. falciparum in erythrocytes, SYBR Green DNA, 72 h; series mostly up to 28.7 µM
In short: as §1

HB3 = test: as above; settings: P. falciparum in erythrocytes, SYBR Green DNA, 72 h; series mostly up to 28.7 µM
In short: as §1

JCK = test: as above; settings: P. falciparum in erythrocytes, SYBR Green DNA, 72 h; series mostly up to 28.7 µM
In short: as §1

N140 = test: as above; settings: P. falciparum in erythrocytes, SYBR Green DNA, 72 h; series mostly up to 28.7 µM
In short: as §1

P93_24 = test: as above; settings: P. falciparum in erythrocytes, SYBR Green DNA, 72 h; series mostly up to 28.7 µM
In short: as §1

P94_40 = test: as above; settings: P. falciparum in erythrocytes, SYBR Green DNA, 72 h; series mostly up to 28.7 µM
In short: as §1

PAD = test: as above; settings: P. falciparum in erythrocytes, SYBR Green DNA, 72 h; series mostly up to 28.7 µM
In short: as §1

PC15 = test: as above; settings: P. falciparum in erythrocytes, SYBR Green DNA, 72 h; series mostly up to 28.7 µM
In short: as §1

PC26 = test: as above; settings: P. falciparum in erythrocytes, SYBR Green DNA, 72 h; series mostly up to 28.7 µM
In short: as §1

PC49 = test: as above; settings: P. falciparum in erythrocytes, SYBR Green DNA, 72 h; series mostly up to 28.7 µM
In short: as §1

SC27B = test: as above; settings: P. falciparum in erythrocytes, SYBR Green DNA, 72 h; series mostly up to 28.7 µM
In short: as §1

TAB109 = test: as above; settings: P. falciparum in erythrocytes, SYBR Green DNA, 72 h; series mostly up to 28.7 µM
In short: as §1

TAB113 = test: as above; settings: P. falciparum in erythrocytes, SYBR Green DNA, 72 h; series mostly up to 28.7 µM
In short: as §1

TAB165 = test: as above; settings: P. falciparum in erythrocytes, SYBR Green DNA, 72 h; series mostly up to 28.7 µM
In short: as §1

Chain of ATP-dependent 6-phosphofructokinase (Trypanosoma brucei brucei) (O15648 whole entry, looked up): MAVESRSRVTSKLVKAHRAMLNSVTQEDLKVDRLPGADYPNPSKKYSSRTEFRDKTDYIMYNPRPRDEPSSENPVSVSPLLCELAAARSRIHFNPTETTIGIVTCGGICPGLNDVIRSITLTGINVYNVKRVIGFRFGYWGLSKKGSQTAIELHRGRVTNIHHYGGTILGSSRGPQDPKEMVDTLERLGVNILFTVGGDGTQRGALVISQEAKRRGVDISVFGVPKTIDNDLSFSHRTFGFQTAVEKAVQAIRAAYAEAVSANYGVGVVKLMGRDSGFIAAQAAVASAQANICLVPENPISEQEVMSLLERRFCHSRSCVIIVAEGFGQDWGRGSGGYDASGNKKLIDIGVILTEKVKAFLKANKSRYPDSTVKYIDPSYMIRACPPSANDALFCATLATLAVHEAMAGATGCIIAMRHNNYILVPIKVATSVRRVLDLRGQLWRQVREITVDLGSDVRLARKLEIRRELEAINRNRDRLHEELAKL
Chain of Ubiquitin carboxyl-terminal hydrolase 1 (Homo sapiens) (O94782 whole entry, looked up): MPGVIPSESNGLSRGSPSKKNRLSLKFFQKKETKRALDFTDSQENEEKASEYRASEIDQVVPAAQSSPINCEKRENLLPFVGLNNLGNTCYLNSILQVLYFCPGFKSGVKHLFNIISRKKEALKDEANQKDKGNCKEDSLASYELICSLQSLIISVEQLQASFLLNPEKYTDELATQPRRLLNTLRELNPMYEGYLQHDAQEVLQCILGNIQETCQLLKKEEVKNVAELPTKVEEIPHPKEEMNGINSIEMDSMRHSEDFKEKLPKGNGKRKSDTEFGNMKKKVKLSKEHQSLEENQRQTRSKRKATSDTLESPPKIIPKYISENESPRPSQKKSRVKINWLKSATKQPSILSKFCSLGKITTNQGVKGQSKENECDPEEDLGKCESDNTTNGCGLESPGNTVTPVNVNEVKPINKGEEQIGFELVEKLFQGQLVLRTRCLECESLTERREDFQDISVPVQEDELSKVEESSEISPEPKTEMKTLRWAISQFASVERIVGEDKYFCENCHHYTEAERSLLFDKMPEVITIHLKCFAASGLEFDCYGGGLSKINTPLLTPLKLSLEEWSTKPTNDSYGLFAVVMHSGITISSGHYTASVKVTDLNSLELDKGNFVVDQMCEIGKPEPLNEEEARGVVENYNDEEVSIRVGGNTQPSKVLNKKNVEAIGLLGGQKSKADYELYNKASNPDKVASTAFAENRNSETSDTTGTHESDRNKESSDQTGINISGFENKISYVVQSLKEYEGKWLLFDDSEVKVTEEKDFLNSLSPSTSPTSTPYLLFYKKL
Chain of Luciferin 4-monooxygenase (Photinus pyralis) (P08659 whole entry, looked up): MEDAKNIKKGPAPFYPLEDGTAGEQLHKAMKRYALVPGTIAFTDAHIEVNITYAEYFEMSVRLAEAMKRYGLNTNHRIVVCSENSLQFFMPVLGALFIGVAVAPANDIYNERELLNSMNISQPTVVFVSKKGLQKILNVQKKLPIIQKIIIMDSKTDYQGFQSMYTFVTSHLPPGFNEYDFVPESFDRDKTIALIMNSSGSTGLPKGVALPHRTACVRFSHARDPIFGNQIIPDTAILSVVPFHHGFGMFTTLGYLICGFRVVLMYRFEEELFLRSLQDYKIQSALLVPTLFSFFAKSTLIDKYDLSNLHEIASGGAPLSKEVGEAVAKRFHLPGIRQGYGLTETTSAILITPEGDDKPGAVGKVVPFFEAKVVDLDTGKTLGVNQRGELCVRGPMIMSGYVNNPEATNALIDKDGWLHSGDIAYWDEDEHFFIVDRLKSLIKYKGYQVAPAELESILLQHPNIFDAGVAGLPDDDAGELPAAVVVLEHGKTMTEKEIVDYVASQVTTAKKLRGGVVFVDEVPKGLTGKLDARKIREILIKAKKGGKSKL

CC[C@@H](C)[C@H]1O[C@]2(CC[C@H]1C)C[C@@H]1C[C@@H](CC=C(C)[C@@H](O[C@H]3C[C@H](OC)[C@@H](O[C@H]4C[C@H](OC)[C@@H](O)[C@H](C)O4)[C@H](C)O3)[C@@H](C)C=CC=C3CO[C@@H]4[C@H](O)C(C)=C[C@@H](C(=O)O1)[C@]34O)O2
inactive: outcome [1]

CC12CCC3C4CCC(=O)C(O)=C4CCC3C1CCC2OC(=O)CCC1CCCC1 (stereo not drawn)
inactive: outcome [2] | Potency [3] | Potency [4] | Potency [5] | Potency [6] | activity, negative = inhibition ([7]; parasite line A) -6.44% | activity, negative = inhibition ([7]; parasite line B) -4.5% | Potency (3D7) | Potency (AA1029) | Potency (AS120) | Potency (ATS189) | Potency (ATS95) | Potency (C2A) | Potency (CP185) | Potency (CP191) | Potency (CP192) | Potency (CP194) | Potency (CP201) | Potency (CP203) | Potency (CP211) | Potency (CP215) | Potency (CP217) | Potency (CP237) | Potency (CP238) | Potency (CP247) | Potency (CP250) | Potency (CP252) | Potency (CP256) | Potency (CP260) | Potency (CP262) | Potency (CP265) | Potency (CP266) | Potency (CP268) | Potency (CP269) | Potency (CP286) | Potency (CP291) | Potency (CP297) | Potency (CP305) | Potency (CP315) | Potency (CP325) | Potency (CP329) | Potency (CP335) | Potency (DFO2036) | Potency (DIV14) | Potency (DIV17) | Potency (DIV30) | Potency (ECU) | Potency (FAB9) | Potency (GB4) | Potency (HB3) | Potency (JCK) | Potency (N140) | Potency (P93_24) | Potency (P94_40) | Potency (PAD) | Potency (PC15) | Potency (PC26) | Potency (PC49) | Potency (SC27B) | Potency (TAB109) | Potency (TAB113) | Potency (TAB165)
